Data from PubChem BioAssay (NCATS).
Inconclusive results are not listed. The source made the active and inactive calls. Calls come from the whole dose curve; as a rule, active = well fitted curve in the direction sought with a large enough effect; inconclusive = small, poorly fitted or top-dose-only effect, or another doubt; inactive = no such curve, though single readings can be large; an effect the other way counts as inactive or inconclusive.

How the values were obtained:
[1] = Quantitative High-Throughput drug screen in 47 multiple myeloma cell lines against the NCATS MIPE library collection: AMO1_DSMZ cell viability assay (AID 1918927; note: nearly all actives have a fitted effect of over 30% in size)
How it was run: (§1)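 Inhibition of cell viability is measured here. Each line was plated at 500 cells per well, treated with MIPE 4.0 drugs, kept 48 hours at 37C, then assayed for ATP content by CellTiter-Glo luminescence.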

[2] = Quantitative High-Throughput drug screen in 47 multiple myeloma cell lines against the NCATS MIPE library collection: ARD_JJKsccE7 cell viability assay (AID 1918929)
How it was run: as §1

[3] = Quantitative High-Throughput drug screen in 47 multiple myeloma cell lines against the NCATS MIPE library collection: Karpas620_DSMZ cell viability assay (AID 1918959); note: nearly all actives have a fitted effect of over 30% in size
How it was run: (§2)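 Myeloma cells (500 per well) were exposed to MIPE 4.0 compounds by pin transfer and incubated 48 hours at 37C, 5% CO2. Viability was read as ATP by CellTiter-Glo luminescence, normalised to DMSO (100%) and media-only (0%) wells.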

[4] = Quantitative High-Throughput drug screen in 47 multiple myeloma cell lines against the NCATS MIPE library collection: Karpas417_ECACC cell viability assay (AID 1918961); conditions: Karpas417 myeloma viability, CellTiter-Glo ATP luminescence, 48 h; viability (% of DMSO): at 45.8 µM (top of the series)
How it was run: (§3)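 CellTiter-Glo ATP luminescence gave viability after 48 h compound treatment at 37C of 500 multiple myeloma cells per well. Normalisation used DMSO-only wells as 100% and media-only wells as 0% viability; primary qHTS of approved and investigational drugs.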

[5] = Quantitative High-Throughput drug screen in 47 multiple myeloma cell lines against the NCATS MIPE library collection: JIM3_ECACC cell viability assay (AID 1918963; note: nearly all actives have a fitted effect of over 35% in size)
How it was run: as §2

[6] = Quantitative High-Throughput drug screen in 47 multiple myeloma cell lines against the NCATS MIPE library collection: JIM1_ECACC cell viability assay (AID 1918964)
How it was run: as §1

[7] = Quantitative High-Throughput drug screen in 47 multiple myeloma cell lines against the NCATS MIPE library collection: H1112_PLB cell viability assay (AID 1918967; note: nearly all actives have a fitted effect of over 30% in size)
How it was run: as §1

[8] = Quantitative High-Throughput drug screen in 47 multiple myeloma cell lines against the NCATS MIPE library collection: Karpas25_ECACC cell viability assay (AID 1918968; note: nearly all actives have a fitted effect of over 35% in size)
How it was run: as §1

[9] = Quantitative High-Throughput drug screen in 47 multiple myeloma cell lines against the NCATS MIPE library collection: KMS27_JCRB cell viability assay (AID 1918970); note: nearly all actives have a fitted effect of over 30% in size
How it was run: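 CellTiter-Glo luminescence after 48 h drug exposure at 37 °C; 500 cells/well, 1536-well format, pin-tool compound addition; DMSO = 100%, media-only = 0% viability.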

[10] = Quantitative High-Throughput drug screen in 47 multiple myeloma cell lines against the NCATS MIPE library collection: KMS26_JCRB cell viability assay (AID 1918975); note: nearly all actives have a fitted effect of over 45% in size
How it was run: as §2

[11] = Quantitative High-Throughput drug screen in 47 multiple myeloma cell lines against the NCATS MIPE library collection: ARP1_JJKsccF8 cell viability assay (AID 1918928; note: nearly all actives have a fitted effect of over 40% in size)
How it was run: (§4)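 Cell viability inhibition in this qHTS is measured via ATP content (CellTiter-Glo) after 48 h drug exposure at 37 °C. Wells hold 500 cells; DMSO-treated wells define 100% and medium-only wells 0%.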

[12] = Quantitative High-Throughput drug screen in 47 multiple myeloma cell lines against the NCATS MIPE library collection: INA6_PLB cell viability assay (AID 1918965; note: nearly all actives have a fitted effect of over 55% in size)
How it was run: as §3

[13] = Quantitative High-Throughput drug screen in 47 multiple myeloma cell lines against the NCATS MIPE library collection: JJN3_DSMZ cell viability assay (AID 1918966; note: nearly all actives have a fitted effect of over 50% in size)
How it was run: as §1

[14] = Quantitative High-Throughput drug screen in 47 multiple myeloma cell lines against the NCATS MIPE library collection: KMS12BM_JCRB cell viability assay (AID 1918971); note: nearly all actives have a fitted effect of over 35% in size
How it was run: as §2

[15] = Quantitative High-Throughput drug screen in 47 multiple myeloma cell lines against the NCATS MIPE library collection: KMS12PE_JCRB cell viability assay (AID 1918972); note: nearly all actives have a fitted effect of over 30% in size
How it was run: as §3

[16] = Quantitative High-Throughput drug screen in 47 multiple myeloma cell lines against the NCATS MIPE library collection: KMS20_JCRB cell viability assay (AID 1918973); note: nearly all actives have a fitted effect of over 45% in size
How it was run: as §1

[17] = Quantitative High-Throughput drug screen in 47 multiple myeloma cell lines against the NCATS MIPE library collection: MMM1_PLB cell viability assay (AID 1918976); note: nearly all actives have a fitted effect of over 35% in size
How it was run: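 ATP-based CellTiter-Glo luminescence after 48 h drug exposure (37 °C, 5% CO2) of 500 myeloma cells per well. DMSO-only wells set 100% viability, media-only wells 0%; MIPE 4.0 library added by pin tool.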

[18] = Quantitative High-Throughput drug screen in 47 multiple myeloma cell lines against the NCATS MIPE library collection: KMM1_JCRB cell viability assay (AID 1918960); note: nearly all actives have a fitted effect of over 30% in size
How it was run: as §4

[19] = Quantitative High-Throughput drug screen in 47 multiple myeloma cell lines against the NCATS MIPE library collection: KHM11_PLB cell viability assay (AID 1918962); note: nearly all actives have a fitted effect of over 35% in size
How it was run: as §2

[20] = Quantitative High-Throughput drug screen in 47 multiple myeloma cell lines against the NCATS MIPE library collection: KMS21BM_JCRB cell viability assay (AID 1918974); conditions: ATP luminescence, 48 h; viability: at 45.8 µM (top of the series) unless noted
How it was run: as §1
Potency is the fitted concentration of half-maximal effect.

CC(C)(C)C(=O)Oc1ccc2c(c1)nc(NC(=O)c1cccc([N+](=O)[O-])c1)n2CCCO
inactive: Potency [1] | Potency [2] | Potency [3] | Potency [4] | Potency [5] | Potency [6] | Potency [7] | Potency [8] | Potency [9] | Potency [10]

CC(C)=CC[C@@H](O)C1=CC(=O)c2c(O)ccc(O)c2C1=O
active: Potency [1] 4.18 µM | Potency [11] 1.32 µM | Potency [4] 1.18 µM | Potency [5] 16.6 µM | Potency [12] 0.296 µM | Potency [13] 0.372 µM | Potency [7] 7.43 µM | Potency [9] 20.9 µM | Potency [14] 0.935 µM | Potency [15] 18.7 µM | Potency [16] 14.8 µM | Potency [17] 1.05 µM

CC(C)C(=O)Nc1ncc(-c2cc(C(F)F)nn2-c2c(Cl)cccc2Cl)s1
active: Potency [1] 8.33 µM | Potency [2] 20.9 µM | Potency [18] 16.6 µM | Potency [5] 23.5 µM | Potency [6] 10.5 µM | Potency [12] 23.5 µM | Potency [8] 20.9 µM | Potency [9] 14.8 µM | Potency [14] 26.4 µM | Potency [15] 16.6 µM | Potency [10] 18.7 µM

NC1=N[C@@]2(c3cc(NC(=O)c4ccc(F)cn4)ccc3F)COC[C@@H]2CS1
active: Potency [1] 2.64 µM | Potency [2] 1.87 µM | Potency [3] 0.418 µM | Potency [18] 3.32 µM | viability (% of DMSO) [4] 105% | Potency [19] 13.2 µM | Potency [6] 0.935 µM | Potency [12] 14.8 µM | Potency [7] 10.5 µM | Potency [8] 14.8 µM | Potency [9] 0.264 µM | Potency [15] 1.05 µM
inactive: Potency [5] | Potency [14]

Cc1cnc(C(=O)O)c[n+]1[O-]
inactive: Potency [1] | Potency [2] | Potency [3] | Potency [4] | Potency [19] | Potency [5] | Potency [7] | Potency [8] | Potency [9] | Potency [14] | Potency [15]

COCCCCC(=NOCCN)c1ccc(C(F)(F)F)cc1
active: Potency [14] 20.9 µM
inactive: Potency [1] | Potency [2] | Potency [3] | Potency [5] | Potency [15]

COC[C@@H](c1ccc(C(F)(F)F)cc1)N1CCN(C2(C)CCN(C(=O)c3c(C)ncnc3C)CC2)C[C@H]1C
active: Potency [1] 16.6 µM | Potency [7] 13.2 µM | Potency [8] 8.33 µM
inactive: Potency [11] | Potency [9] | Potency [14] | Potency [10]

COc1ccc(C2CC(c3ccccc3)=NN2c2ccc(S(N)(=O)=O)cc2)cc1 (stereo unspecified)
inactive: Potency [19]
active: Potency [1] 11.8 µM | Potency [2] 23.5 µM | Potency [3] 16.6 µM | Potency [18] 18.7 µM | Potency [5] 18.7 µM | Potency [6] 14.8 µM | Potency [7] 14.8 µM | Potency [9] 8.33 µM | Potency [14] 18.7 µM | Potency [15] 11.8 µM

C[C@H]1[C@H](NC(=O)C(=NOC(C)(C)C(=O)O)c2csc(N)n2)C(=O)N1S(=O)(=O)O
inactive: Potency [1] | Potency [2] | Potency [3] | Potency [18] | Potency [19] | Potency [5] | Potency [7] | Potency [9] | Potency [15]
active: Potency [14] 1.48 µM | Potency [16] 16.6 µM

Clc1ccc(COC(Cn2ccnc2)c2ccc(Cl)cc2Cl)cc1 (stereo unspecified)
active: Potency [1] 23.5 µM | Potency [2] 26.4 µM | Potency [18] 20.9 µM | Potency [12] 20.9 µM | Potency [15] 23.5 µM

O=c1cc(N2CCOCC2)oc2c(-c3cccc4c3sc3ccccc34)cccc12
active: Potency [1] 5.26 µM | Potency [2] 11.8 µM | Potency [18] 5.9 µM | Potency [19] 5.9 µM | Potency [5] 3.32 µM | Potency [6] 2.96 µM | Potency [12] 2.96 µM | Potency [13] 14.8 µM | Potency [7] 16.6 µM | Potency [8] 4.18 µM | Potency [9] 18.7 µM | Potency [14] 16.6 µM | Potency [15] 11.8 µM | Potency [16] 13.2 µM

Cc1ccn(-c2ccc(-c3ncco3)cc2)c(=O)c1-c1ccc2nc(N)ncc2c1
active: Potency [1] 14.8 µM | Potency [4] 5.26 µM | Potency [5] 10.5 µM | Potency [12] 0.662 µM | Potency [8] 9.35 µM | Potency [14] 13.2 µM | Potency [15] 5.26 µM | Potency [16] 8.33 µM
inactive: Potency [11] | Potency [7] | Potency [9]

CC[C@H]1OC(=O)[C@H](C)C(=O)[C@H](C)[C@@H](O[C@H]2O[C@H](C)C[C@H](N(C)C)[C@@H]2O)[C@](C)(OC)C[C@@H](C)C(=O)[C@H](C)[C@H]2N(CCCCn3cnc(-c4cccnc4)c3)C(=O)O[C@]12C
active: Potency [7] 13.2 µM | Potency [14] 29.6 µM | Potency [17] 18.7 µM
inactive: Potency [1] | Potency [2] | Potency [3] | Potency [19] | Potency [5] | Potency [6] | Potency [12] | Potency [8] | Potency [9]

O=c1cc(-c2ccccc2)oc2cc(O)cc(O)c12
active: Potency [1] 16.6 µM | Potency [2] 26.4 µM | Potency [18] 20.9 µM | Potency [5] 16.6 µM
inactive: Potency [19] | Potency [7]

CO[C@@H](C(=O)N1Cc2[nH]nc(NC(=O)c3ccc(N4CCN(C)CC4)cc3)c2C1)c1ccccc1
active: Potency [1] 4.69 µM | Potency [2] 26.4 µM | Potency [5] 4.69 µM | Potency [6] 16.6 µM | Potency [12] 0.372 µM | Potency [13] 23.5 µM | Potency [8] 16.6 µM | Potency [9] 23.5 µM | Potency [16] 16.6 µM | Potency [20] 1.87 µM
